# Laboratory results published in PubChem BioAssay (Tox21).
# Unmarked numbers belong to inactive results. Active and inactive are the calls of the source. The call rests on the fitted dose curve; in most records, active means well fitted curve in the direction sought with a large enough effect in the repeat runs; inconclusive means weak or mixed curves; inactive means flat fitted curve, though single readings scatter.
# Test: qHTS assay to test for compound auto fluorescence at 590 nm (red) in HepG2 cell free culture (AID 720684)
# Settings: cell-free medium autofluorescence, red 540/590 nm; series mostly up to 91.3 µM; fluorescence, % of Rose Bengal: at the top concentration
# Source text: U.S. Tox21 Program National Center for Advancing Translational Sciences [NCATS] NIH Chemical Genomics Center [NCGC] U.S. Environmental Protection Agency [EPA] National Institutes of Environmental Health Sciences [NIEHS] National Toxicology Program [NTP] U.S. Food and Drug Administration [FDA] Tox21 Assay Overview: Compound auto fluorescence often interferes with screening of the compound library against various biological targets and signaling pathways. Some of these compounds may have fluorophoric properties. Such properties may interfere with the assay outputs resulting in false positives and/or negatives. To decrease such complications and ensure the compound activities are relevant in terms of biological response, the Tox21 10K compound library was screened for auto fluorescence. From the fluorophores used as reporter signals in our screening assays, the auto fluorescence equivalencies of compounds against three fluorophores have been evaluated: Triamterene, Fluorescein and Rose Bengal sodium for blue, green and red fluorescence, respectively. The fluorescence intensities were measured using Excitation/Emission wavelengths at 405/460nm, 485/535nm and 540/590nm for blue, green and red labels, respectively. This assay includes the red fluorescence data.
# Tox21 Assay Protocol Summary: 5 uL of culture medium (MEM containing 10% FBS) per well was dispensed into black wall/clear bottom 1536-well plates using a Multidrop Combi Dispenser (ThermoFisher Scientific, Waltham, MA). After 23 nL compound or DMSO vehicle was transferred into assay plate by a pintool work station (Kalypsys, San Diego, CA), fluorescence intensities in the assay plates were measured by an Envision (PerkinElmer, Shelton, CT) plate reader using three labels for measuring blue, green and red fluorescence at […] 460, 535 and 590nm respectively.
# On the % scale 0 is the no-effect control and ±100 the full control effect.
SMILES,"fluorescence, % of Rose Bengal",outcome
CCOC1Oc2ccc(OS(C)(=O)=O)cc2C1(C)C (stereo not given),0.0646%,
CC(C)(C1CCC(O)CC1)C1CCC(O)CC1 (stereo not given),-0.364%,
CC(C)(O)C(Cl)(Cl)Cl,0.576% [at 46 µM],
N#CN=C1SCCN1Cc1ccc(Cl)nc1,-0.111%,
CON(C)C(=O)Nc1ccc(Br)c(Cl)c1,0.0927%,
CC(C)(C)NC[C@H](O)c1ccc(O)cc1Cl,0.0086% [at 46 µM],
CCOP(=O)(CN(CCO)CCO)OCC,-0.129%,
Cc1cc(OC(=O)N(C)C)nn1C(=O)N(C)C,-0.192%,
O=C1CCCCC1Cl (stereo not given),0.0207% [at 95.7 µM],
CN(C)C1CCCCC1,0.0174%,
CCCC(C)C1(CC)C(=O)N=C(S)NC1=O (stereo not given),0.799% [at 46 µM],
NNC(N)=O,-0.525% [at 95.7 µM],
CCOC(=O)Nc1cccc(OC(=O)Nc2ccccc2)c1,-0.0129%,
C=CCCC#N,-0.0351%,
CCOP(=S)(OCC)Oc1ccc(Cl)cc1Cl,0.297%,
C#CC(C)(C)O,-0.0521% [at 95.7 µM],
CCNc1nc(Cl)nc(NC(C)(C)C)n1,-0.115%,
CCC(=O)OC1(c2ccccc2)CCN(C)CC1,-0.0007% [at 95.7 µM],
C=C(Cl)CCl,0.0369%,
CCCCOC(C)=O,0.0037% [at 95.7 µM],

SMILES,"fluorescence, % of Rose Bengal",outcome
C=CCN1CC[C@]23CCCC[C@H]2[C@H]1Cc1ccc(O)cc13,0.585% [at 46 µM],
C=CC(=O)OCCN(C)C,0.0028%,
O=C1CC(=O)NC(=O)N1,0.0733%,
CC1N=C(N)OC1c1ccccc1 (stereo not given),0.0284%,
O=C(Cl)CCl,-0.243%,
NC1(c2ccccc2)CCCCC1,0.148%,
CCC(C(N)=O)N1CCCC1=O (stereo not given),0.383% [at 46 µM],
CN(C)CCN(C)C,-0.0588%,
N[C@@H]1C[C@H]1c1ccccc1,-0.203% [at 46 µM],
O=C1C2CC=CCC2C(=O)N1SC(Cl)(Cl)Cl (stereo not given),,inactive
CC1=C2[C@H]3OC(=O)[C@@H](C)[C@@H]3CC[C@@]2(C)C=CC1=O,0.0204% [at 46 µM],
CCCC(C)(COC(N)=O)COC(N)=O,,inactive
O=C/C=C/c1ccco1,-0.0145%,
CCC(=O)c1ccc(Cl)cc1,-0.218%,
C=C1CC[C@@]2(O)[C@H]3Cc4ccc(O)c5c4[C@@]2(CCN3CC2CC2)[C@H]1O5,-0.162% [at 46 µM],
Brc1c(Br)c(Br)c(Br)c(Br)c1Br,0.0791% [at 3.72 µM],
O=C(O)C(Cl)Br (stereo not given),-0.0294% [at 95.7 µM],
CN(C)C(=O)Oc1cc(OC(=O)N(C)C)cc(C(O)CNC(C)(C)C)c1 (stereo not given),-0.0966% [at 18.6 µM],
CCNP(=S)(OC)O/C(C)=C/C(=O)OC(C)C (stereo not given),-0.102%,
CCC(C)(C#N)N=NC(C)(C#N)CC (stereo not given),0.112%,
